In PubChem BioAssay AID1159580 (chemical genetic matrix, 2015):
Several values for one entry are separate records, joined by “and”; a condition that tells them apart may be missing. Equal values may be shown once. The whole screen tested about 5,500 compounds, of which about 2,000 (36%) were called active. Inconclusive results (about 18%) are left out. No stated cut-off is given here; in the data, active means normalized growth mostly below about 0.91 (no sharp cut-off); inconclusive means no clear call, values can overlap the other calls; inactive means mostly above about 0.92. The list shows a part of the results.

Test: chemical genetic growth profiling, strain panel (AID 1159580);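 further: tested at 20 µM; growth read once vehicle control cultures reached saturation at 30 °C; 1 = growth at the plate median or of vehicle wells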
Conditions: S. cerevisiae deletion strains, growth OD

Measured: normalized growth

CCN(CC)CCOc1ccc2c(c1)C(=O)c1cc(OCCN(CC)CC)ccc1-2
inactive: locus YAL013W, strain DEP1, stronger effect = lower value 1 | locus YAL021C, strain ccr4, stronger effect = lower value 0.962 | locus YAL026C, strain drs2, stronger effect = lower value 0.984 | locus YAL030W, strain snc1, stronger effect = lower value 1 | locus YBL061C, strain skt5, stronger effect = lower value 0.993 | locus YBR009C, strain hhf1, stronger effect = lower value 0.993 | locus YBR021W, strain FUR4, stronger effect = lower value 1.06 | locus YBR023C, strain chs3, stronger effect = lower value 0.98 | locus YBR171W, strain sec66, stronger effect = lower value 0.979 | locus YBR229C, strain ROT2, stronger effect = lower value 1 | locus YBR231C, strain swc5, stronger effect = lower value 0.974 | locus YBR279W, strain paf1, stronger effect = lower value 0.981 | locus YCL011C, strain gbp2, stronger effect = lower value 0.977 | locus YCL016C, strain dcc1, stronger effect = lower value 0.973 | locus YCL029C, strain bik1, stronger effect = lower value 0.975 | locus YCL061C, strain MRC1, stronger effect = lower value 0.981 | locus YCL069W, strain vba3, stronger effect = lower value 0.996 | locus YCR088W, strain abp1, stronger effect = lower value 0.984 | locus YDL005C, strain med2, stronger effect = lower value 0.966 | locus YDL035C, strain GPR1, stronger effect = lower value 0.991 | locus YDL040C, strain nat1, stronger effect = lower value 0.986 | locus YDL074C, strain BRE1, stronger effect = lower value 0.998 | locus YDL101C, strain DUN1, stronger effect = lower value 0.987 | locus YDL134C, strain PPH21, stronger effect = lower value 0.994 | locus YDL185W, strain tfp1, stronger effect = lower value 0.947 | locus YDL192W, strain arf1, stronger effect = lower value 0.984 | locus YDR001C, strain nth1, stronger effect = lower value 0.979 | locus YDR069C, strain doa4, stronger effect = lower value 0.96 | locus YDR101C, strain arx1, stronger effect = lower value 0.991 | locus YDR137W, strain rgp1, stronger effect = lower value 0.998 | locus YDR150W, strain NUM1, stronger effect = lower value 0.973 | locus YDR159W, strain sac3, stronger effect = lower value 1 | locus YDR162C, strain NBP2, stronger effect = lower value 1.02 | locus YDR195W, strain ref2 0.96 | locus YDR297W, strain sur2, stronger effect = lower value 0.997 | locus YDR318W, strain mcm21, stronger effect = lower value 0.98 | locus YDR334W, strain swr1, stronger effect = lower value 0.975 | locus YDR335W, strain msn5, stronger effect = lower value 0.989 | locus YDR388W, stronger effect = lower value 0.983 | locus YDR392W, strain spt3, stronger effect = lower value 0.807 | locus YDR502C, strain sam2, stronger effect = lower value 0.99 | locus YEL003W, strain gim4, stronger effect = lower value 0.99 | locus YEL037C, strain rad23, stronger effect = lower value 0.994 | locus YEL061C, strain CIN8 (second series), stronger effect = lower value 0.986 | locus YEL061C, strain CIN8, stronger effect = lower value 0.997 | locus YER015W, strain faa2, stronger effect = lower value 0.991 | locus YER016W, strain bim1, stronger effect = lower value 0.957 | locus YER110C, stronger effect = lower value 0.962 | locus YER111C, strain swi4, stronger effect = lower value 0.971 | locus YER155C, strain BEM2 (second series), stronger effect = lower value 0.937 | locus YER155C, strain BEM2, stronger effect = lower value 1 | locus YER167W, strain BCK2, stronger effect = lower value 0.982 | locus YFR010W, strain ubp6, stronger effect = lower value 0.992 | locus YGL078C, strain dbp3, stronger effect = lower value 0.98 | locus YGL086W, strain mad1, stronger effect = lower value 0.993 | locus YGL167C, strain pmr1, stronger effect = lower value 0.982 | locus YGL173C, strain kem1, stronger effect = lower value 0.978 | locus YGL227W, strain vid30, stronger effect = lower value 0.978 | locus YGL240W, strain doc1, stronger effect = lower value 0.983 | locus YGL248W, strain PDE1, stronger effect = lower value 1 | locus YGL253W, strain hxk2, stronger effect = lower value 0.983 | locus YGR078C, strain PAC10, stronger effect = lower value 0.996 | locus YGR135W, strain pre9, stronger effect = lower value 1.02 | locus YGR229C, strain SMI1, stronger effect = lower value 1.04 | locus YGR252W, strain gcn5, stronger effect = lower value 0.99 | locus YHR013C, strain ard1, stronger effect = lower value 0.933 | locus YHR027C, strain rpn1, stronger effect = lower value 0.979 | locus YHR030C, strain SLT2, stronger effect = lower value 0.977 and 0.988 | locus YHR079C, strain IRE1 (second series), stronger effect = lower value 0.989 | locus YHR079C, strain IRE1, stronger effect = lower value 0.977 | locus YHR094C, strain hxt1, stronger effect = lower value 0.972 | locus YHR129C, strain ARP1, stronger effect = lower value 0.998 | locus YHR142W, strain chs7, stronger effect = lower value 0.99 | locus YHR200W, strain rpn10, stronger effect = lower value 0.98 | locus YIL066C, strain RNR3, stronger effect = lower value 0.99 | locus YIL073C, strain SPO22, stronger effect = lower value 0.948 | locus YIL125W, strain kgd1, stronger effect = lower value 0.981 | locus YIR030C, strain dcg1, stronger effect = lower value 0.991 | locus YJL092W, strain hpr5, stronger effect = lower value 0.987 | locus YJL095W, strain BCK1 (second series), stronger effect = lower value 0.983 | locus YJL095W, strain BCK1, stronger effect = lower value 1 and 0.986 | locus YJL115W, strain asf1, stronger effect = lower value 0.98 | locus YJL129C, strain trk1, stronger effect = lower value 0.974 | locus YJL134W, strain LCB3, stronger effect = lower value 0.989 | locus YJL154C, strain vps35, stronger effect = lower value 0.979 | locus YJL164C, strain tpk1, stronger effect = lower value 0.993 | locus YJL166W, strain qcr8, stronger effect = lower value 0.984 | locus YJL168C, strain set2, stronger effect = lower value 0.983 | locus YJL187C, strain SWE1 (second series), stronger effect = lower value 0.983 | locus YJL187C, strain SWE1, stronger effect = lower value 0.981 | locus YJR043C, strain POL32, stronger effect = lower value 1.01 | locus YJR066W, strain TOR1, stronger effect = lower value 0.965
